Inconclusive results are not listed. Activity calls are given as the source filed them. Unless noted, calls come from the whole dose curve; as a rule, active = well fitted curve in the direction sought with a large enough effect; inconclusive = small, poorly fitted or top-dose-only effect, or another doubt; inactive = no such curve, though single readings can be large; an effect the other way counts as inactive or inconclusive.
Legend:
[1] = qHTS profiling of the MIPE4 collection as inhibitors of Plasmodium falciparum (3D7) proliferation (AID 743344; call rule not given here;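 note: scaled between DMSO vehicle wells and 0.29 µM artemisinin as full inhibition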); conditions: P. falciparum 3D7 in erythrocytes, SYBR Green DNA fluorescence, 72 h; at 28.5 µM unless noted
Method in brief: (§1)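 Erythrocytes infected with P. falciparum (0.3% parasitemia, 2.5% hematocrit) incubated with compounds 72 h at 37 C, 5% CO2. Lysis with saponin/Triton buffer containing SYBR Green I, overnight at room temperature in the dark; DNA fluorescence (485/535 nm) normalised to 0.29 uM artemisinin and DMSO.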

[2] = qHTS profiling of the MIPE4 collection as inhibitors of Plasmodium falciparum (DD2) proliferation (AID 743345; call rule not given here); conditions: P. falciparum Dd2 in erythrocytes, SYBR Green DNA, 72 h; at 28.5 µM unless noted
Method in brief: as §1

[3] = qHTS profiling of the MIPE4 collection as inhibitors of Plasmodium falciparum (DD2) proliferation (Rep 2) (AID 743346; call rule not given here); conditions: P. falciparum Dd2 in erythrocytes, SYBR Green DNA, 72 h; at 28.5 µM unless noted
Method in brief: as §1

[4] = qHTS profiling of the MIPE4 collection as inhibitors of Plasmodium falciparum (HB3) proliferation (AID 743347; call rule not given here;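 note: plate controls were DMSO vehicle wells for no effect and artemisinin wells for full effect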); conditions: P. falciparum HB3 in erythrocytes, SYBR Green DNA, 72 h; at 28.5 µM unless noted
Method in brief: as §1

[5] = High-throughput drug toxicity screening in the BPDCN cell line Gen2.2 (AID 1224824; call rule not given here;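 note: cells exposed to compounds for 48 h before reading; 100% = DMSO and 0% = bortezomib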); conditions: Gen2.2 BPDCN cells; at 45.8 µM (top of the series) unless noted
Method in brief: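 Readout is ATP luminescence from Gen2.2 cells after two days of drug exposure in serum-containing medium at 37 °C. Values express percent activity, with vehicle defining full signal and 9.2 uM bortezomib defining zero.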

[6] = qHTS assay for measurement of the activity of small molecule inhibitors on Zika virus induced Caspase-3 activity in human iPSC derived neural progenitor cells (hNPCs) (AID 1224857); note: % of control where 0% means no effect; nearly all actives have a fitted effect of over 65% in size
Method in brief: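 hNPCs seeded 350 cells/well, cultured 16–20 h; compounds added 1 h before ZIKV (2 FFU/cell), 37 C 6 h. Caspase-Glo 3/7 luminescence after 30 min RT; % inhibition from induction scaled to uninfected (0%) and infected (100%) wells.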

[7] = qHTS assay for measurement of the activity of small molecule inhibitors on Zika virus induced Caspase-3 activity in human astrocytoma cells (AID 1224859);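 note: plate controls were ZIKV-infected untreated cells for no effect and uninfected cells for full effect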
Method in brief: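 Luminescence read-out (Caspase-Glo 3/7, 30 min RT) of caspase activity in SNB-19 cells infected 6 h with ZIKV, 2 FFU/cell, after 1 h compound pretreatment; % inhibition from induction normalised to uninfected (0%) and infected (100%) wells.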

[8] = qHTS Screen of the MIPE 4.0 Collection Against Ewings Sarcoma (RDES) (AID 1259252); note: nearly all actives have a fitted effect of over 35% in size; note: potency is the fitted concentration of half-maximal effect
Method in brief: (§2)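 Here, cells in 5% FBS RPMI were exposed for two days (48 h) to compound dilutions added four hours after plating. ATP-based CellTiter-Glo luminescence measured viability, normalized to vehicle and no-cell blanks.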

[9] = qHTS Screen of the MIPE 4.0 Collection Against Ewings Sarcoma (TC71) (AID 1259253); note: nearly all actives have a fitted effect of over 40% in size; note: potency is the fitted concentration of half-maximal effect
Method in brief: as §2

[10] = qHTS Screen of the MIPE 4.0 Collection Against Ewings Sarcoma (EW8) (AID 1259255); note: nearly all actives have a fitted effect of over 35% in size; note: potency is the fitted concentration of half-maximal effect;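 for viability: 100% = DMSO-treated cells and 0% = medium-only wells without cells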
Method in brief: as §2

[11] = qHTS assay for cell viability of HEK293 cells (AID 743288); conditions: ATP luminescence (CellTiter-Glo), 18 h, stronger effect = lower value; note: % is set by controls: 0 for no effect and ±100 for the full control effect; nearly all actives have a fitted effect of over 50% in size
Method in brief: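 Luminescent ATP quantitation served as the viability read-out. Cells (parental HEK293, 2,000/well) received compounds after at least 5 h at 37 C and were exposed for 18 h before a 30 min room-temperature reagent step.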

[12] = qHTS assay for cell viability of the p53RE-bla HCT-116 cell line (AID 743292); note: % is set by controls: 0 for no effect and ±100 for the full control effect; nearly all actives have a fitted effect of over 55% in size
Method in brief: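 Readout: CellTiter-Glo luminescence after 30 min RT. Treatment: compounds in DMSO, 16 h, 37 C. Cells: CellSensor p53RE-bla HCT-116, 4,000/well, preincubated 5 h.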

[13] = qHTS profiling for inhibitors of Plasmodium falciparum (3D7) proliferation (AID 743322);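 note: infected erythrocytes exposed to compound for 72 h before lysis; 100% = DMSO vehicle wells and 0% = 0.29 µM artemisinin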; conditions: P. falciparum 3D7 proliferation; at 28.7 µM (top of the series)
Method in brief: as §1

[14] = qHTS profiling for inhibitors of Plasmodium falciparum (DD2) proliferation (AID 743323; call rule not given here); conditions: lower = more inhibition; at 28.7 µM (top of the series)
Method in brief: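 Parasite DNA quantified by SYBR Green fluorescence (ex 485, em 535 nm) after saponin/Triton lysis and overnight dark incubation. Cultures: 0.3% parasitemia, 2.5% hematocrit, 72 h, 37 C; data scaled between DMSO and 0.29 uM artemisinin.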

[15] = qHTS profiling for inhibitors of Plasmodium falciparum (HB3) proliferation (AID 743324); conditions: Plasmodium falciparum HB3 blood-stage proliferation; at 28.7 µM (top of the series);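 note: 100% = DMSO vehicle wells and 0% = artemisinin-treated control wells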
Method in brief: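 P. falciparum HB3 grown in erythrocytes (0.3% parasitemia, 2.5% hematocrit final) with compound for 72 h at 37 C, 5% CO2. Parasite DNA detected by SYBR Green after saponin/triton lysis overnight; normalized to 0.29 uM artemisinin and DMSO.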

SMILES	parasite growth, % of DMSO control [1] [%]	parasite growth remaining, % of DMSO control (lower = more inhibition) [2] [%]	parasite growth, % of control (lower = inhibition) [3] [%]	growth, % of control [4] [%]	cell viability, % of control (lower = more cytotoxic) [5] [%]	Potency [6]	Potency [7]	Potency [8]	Potency [9]	Potency [10]	max response [11]	outcome [12]	remaining parasite growth % (stronger effect = lower value) [13] [%]	activity, percent of control [14] [%]	remaining proliferation (% of control), lower = more inhibition [15] [%]
CN(CC(=O)N(Cc1ccc(C2CCCCC2)cc1)c1ccc(C(=O)O)c(O)c1)S(=O)(=O)c1c(F)c(F)c(F)c(F)c1F	51	95.9	53.5	27.9	52.5	inactive	inactive	18.7 µM (active)	8.33 µM (active)	9.35 µM (active)	–	–	–	–	–
CCCCCN=C(N)NN=Cc1c[nH]c2ccc(OC)cc12	7.63	7.01	22.5	6.26	38.7	inactive	inactive	6.62 µM (active)	10.5 µM (active)	6.62 µM (active)	–	–	–	–	–
O=C(O)c1ccc(Nc2ncc3c(n2)-c2ccc(Cl)cc2C(c2c(F)cccc2F)=NC3)cc1	56.9	82.8	44	52.9	41.7	inactive	inactive	1.05 µM (active)	0.833 µM (active)	0.296 µM (active)	–	–	–	–	–
N#Cc1c(C2CCNCC2)cc(-c2c(O)cccc2OCC2CC2)nc1N	12	12.3	15.7	5.66	7.25	inactive	inactive	14.8 µM (active)	10.5 µM (active)	14.8 µM (active)	–	–	–	–	–
O=C1c2cccc(O)c2C(=O)c2c(O)cc(CO)cc21	–	–	–	–	161	inactive	inactive	inactive	inactive	inactive	-3.37% (inactive)	inactive	–	–	–
FC(F)(F)c1ccc(Nc2nc3ccc(Oc4ccnc(-c5ncc(C(F)(F)F)[nH]5)c4)cc3[nH]2)cc1	6.13	–	15.3	7.1	14.5	–	inactive	11.8 µM (active)	13.2 µM (active)	–	–	–	–	–	–
CCOc1cc2c(c(F)c1OCC)C(=N)N(CC(=O)c1cc(N3CCOCC3)c(OC)c(C(C)(C)C)c1)C2	5.53	7.24	11.7	6.22	4.1	inactive	inactive	9.35 µM (active)	10.5 µM (active)	13.2 µM (active)	–	–	–	–	–
C[C@H]1[C@@H](OC(=O)CCC(=O)O)O[C@@H]2O[C@@]3(C)CC[C@@H]4[C@H](C)CC[C@@H]1[C@@]24OO3	–	–	10.6	8.92	9.55	inactive	inactive	1.87 µM (active)	1.32 µM (active)	1.66 µM (active)	–	–	–	–	–
CN[C@@H]1C[C@H]2O[C@@](C)([C@H]1OC)n1c3ccccc3c3c4c(c5c6ccccc6n2c5c31)C(=O)N[C@H]4O	5.29	–	14.9	3.74	13	–	inactive	0.935 µM (active)	0.209 µM (active)	0.418 µM (active)	–	–	–	–	–
COc1cccc2c1C(=O)c1c(O)c3c(c(O)c1C2=O)C[C@@](O)(C(=O)CO)C[C@H]3O[C@H]1C[C@H](N)[C@H](O)[C@H](C)O1	3.34	5.82	5.25	1.64	6.45	inactive	inactive	0.187 µM (active)	0.0743 µM (active)	0.0264 µM (active)	–	–	-4.47	-1.95	4.32
C[C@@H](Cc1cc2c(c(C(N)=O)c1)N(CCCO)CC2)NCCOc1ccccc1OCC(F)(F)F	48.1	84	–	85.9	183	inactive	inactive	inactive	inactive	inactive	–	–	–	–	–
